Compound activity (PubChem)
An excerpt weighted towards active compounds, which were near 1.4% of everything screened.
PglD inh – blocks C. jejuni PglD acetyltransferase activity. purified PglD enzyme, DTNB colorimetric CoA detection. inhibition, % at 12.5 µM. actives 0.098% (n = 360,000); in the data active means inhibition above about 16%, passing the limit was not always enough
CFTR F508del cor – correctors of CFTR F508del function in bronchial epithelial cells; CFBE cells, YFP halide quenching; stimulated with forskolin plus potentiator P3; % fluorescence drop versus neutral controls; activity (quench increase), % at 7.58 µM; actives 0.36% (n = 350,000); AID 720511;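 active means mean added fluorescence quench of at least 8% versus neutral control, with both replicates also reaching 8%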;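 further: cells transiently co-express mutant CFTR-F508del with the halide-sensitive YFP; corrector assay measuring rescue of mutant channel to the surface after 24 h compound exposure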
Statin myotox sup – protects C2C12 myotubes from simvastatin toxicity; ATP luminescence, 48 h; scaled: DMSO 0, geranylgeraniol control 100; rescue of ATP level, % at 7.49 µM; actives 0.78% (n = 330,000); AID 602340;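 active means mean ATP rescue above about 67%, or every replicate alone reaching that limit, limit read from the data, passing the limit was not always enough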;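 further: myotubes were challenged with 10 µM simvastatin during compound exposure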
ARNT TACC3 PPI – ARNT/TACC3 interaction disruption. Q9Y6A5. actives 0.66% (n = 390,000). inhibition, % at 9.99 µM. AlphaScreen His-ARNT PAS-B/GST-TACC3 binding, luminescence; TACC3 fragment carries E629A point mutation;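 active means mean inhibition of replicates at least 50% and at least half of replicates each reaching 50%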;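 further: 0% = complete ARNT plus TACC3 wells and 100% = ARNT alone without TACC3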
PglD confirm – confirmation of Campylobacter jejuni PglD acetyltransferase inhibitors. shares compounds with PglD inh. Purified C. jejuni PglD, DTNB absorbance 412 nm. inhibition, % at 20 µM. 320 tested, under 10 active;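 active means mean inhibition across replicates of at least 20% with every single replicate also at 20% or more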;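 further: initial rate of CoA release by acetyl transfer from AcCoA to the UDP-4-amino sugar; 0% = median of neutral control wells and 100% = median of positive control wells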
Active calls of the source: *; · = no result given.

SMILES	PglD inh	CFTR F508del cor	Statin myotox sup	ARNT TACC3 PPI	PglD confirm
CCOC(=O)c1ccc(NC(=S)N2CCC(O)CC2)cc1	24.0*	·	-22.8	·	6.0
CCSc1nnc(NC(=O)[C@@H](NC(=O)c2cccc(C)c2)C(C)C)s1	23.5*	·	·	-47.0	1.5
CCC(C)[C@H](NC(=O)NC1CC1)C(=O)O (some centres not stated)	27.1*	·	-16.9	1.4	-3.7
O=C(COC(=O)c1cccc(F)c1)Nc1cccc(S(=O)(=O)N2CCCCC2)c1	22.3*	-1.6	7.2	·	-1.5
O=C(C[C@H]1CC[C@@H]2[C@H](COC[C@H](O)CN2C(=O)Nc2ccc(Cl)c(Cl)c2)O1)NC1CCC1	2.0	-1.2	-19.9	-10.3	·
CCNCCNC(=O)c1c(O)c2cccc3c2n(c1=O)CCC3	22.1*	·	-5.4	4.5	-15.6
CCOc1ccc(-c2n[nH]c(C(=O)NN)c2C)cc1	83.3*	-3.1	22.8	-2.8	-5.8
COCC#Cc1ccc2c(c1)O[C@H](CN(C)S(C)(=O)=O)[C@@H](C)CN([C@H](C)CO)S2(=O)=O	2.4	-0.5	-14.2	7.3	·
Cc1cccc2[nH]c(CN(C)Cc3nc(CC4CC4)no3)nc12	35.9*	-0.5	-7.3	-0.3	-2.9
COc1ccc(S(=O)(=O)N2CC[C@@H]3[C@H]2c2cc(C#Cc4ccccc4OC)ccc2N[C@@H]3CO)cc1	2.1	-1.4	-9.9	-14.9	·
Cc1ccc(S(=O)(=O)N(C)C[C@@H]2OCCCC[C@@H](C)Oc3ccc(NC(=O)Nc4ccc5c(c4)OCO5)cc3C(=O)N([C@H](C)CO)C[C@@H]2C)cc1	8.8	0.3	·	19.4	·
CCOc1ccc(-c2nc(CSCC(=O)NC3CC3)c(C)o2)cc1	-1.0	·	6.3	-8.5	·
COc1cc(NC(=O)COC(=O)CSc2cc(C)ccc2C)c(C)cc1[N+](=O)[O-]	22.0*	3.6	-5.8	-2.7	-5.8
CC(=O)NC1C(=O)N(CCN2CCOCC2)c2ccc(Cl)cc21 (configuration not stated)	24.5*	-0.8	-2.2	-32.1	48.5*
NC(=O)c1cccc(-c2ccnc3c2CC(C(=O)NCc2ccco2)O3)c1 (configuration not stated)	0.3	-0.6	3.4	·	·
Cc1ccc(O)c(NC(=O)CN(C)S(=O)(=O)c2ccc(Cl)cc2)c1	29.9*	2.5	-0.4	-7.2	5.4
CCCNC(=O)N[C@H]1C=C[C@@H](CC(=O)NC2CCC2)O[C@@H]1CO	0.3	-0.6	6.2	-7.9	·
COc1ccc(CC(=O)NC(=S)NNC(=O)COc2c(C)cccc2C)cc1	23.0*	·	·	2.1	-4.3
Cc1ccccc1S(=O)(=O)NCC[C@@H]1CC[C@@H](NC(=O)C2CCC2)[C@@H](CO)O1	19.1	1.9	0.9	-2.2	·
COCC(=O)Nc1ccc2c(c1)C(=O)N(C)C[C@@H](OC)[C@H](C)CN(CC1CC1)[C@@H](C)CO2	-8.1	-1.7	-1.0	-7.2	·
OCCN1CCOCCN(CCO)CCOCC1	21.2*	·	0.1	6.7	-30.5
CCOc1cc(C2NC(=O)NC(c3ccccc3)=C2C(C)=O)ccc1OC(C)=O (configuration not stated)	23.3*	-5.4	·	-25.1	-4.2
CCCC/C(O)=C1\C(=O)CCCC1=NCCc1c(C)[nH]c2ccc(OC)cc12	20.5*	-1.2	21.4	0.8	-3.2
CN(C)c1cc(C(F)(F)F)nc(-c2ccccn2)n1	0.9	·	-3.5	-11.2	·
CC(C)NC(=O)Nc1cccc2c1O[C@@H](CN(C)C(=O)Nc1ccc(C(F)(F)F)cc1)[C@@H](C)CN([C@@H](C)CO)C2=O	-0.9	-0.6	-52.3	7.8	·
SMILES	PglD inh	CFTR F508del cor	Statin myotox sup	ARNT TACC3 PPI	PglD confirm
CCOC(=O)N1CCC(NC(=O)c2ccccc2C(=O)O)CC1	-10.4	-2.9	-6.1	-2.3	·
O=C(O)C1CCC(=O)N(C2CCCCC2)C1c1ccccc1Cl (configuration not stated)	8.4	-0.1	5.7	-8.4	·
CC(C)NC(=O)Nc1cccc2c1O[C@@H](CN(C)C(=O)Nc1ccc3c(c1)OCO3)[C@H](C)CN([C@H](C)CO)C2=O	2.7	-0.1	1.4	-3.1	·
CC(C)NC(=O)N(C)C[C@H]1Oc2ccc(NC(=O)CCN3CCOCC3)cc2CC(=O)N([C@H](C)CO)C[C@@H]1C	1.2	1.9	-5.2	3.3	·
N#Cc1ccsc1NC(=O)c1ccc2ncsc2c1	5.4	·	5.7	·	·
CC1=C(C(=O)OCc2ccccc2)C(/C=C/c2ccccc2)NC(=S)N1 (configuration not stated)	21.3*	·	·	-14.2	-1.3
O=C1C2C3C=CC(C3)C2C(=O)N1Cc1ccccc1 (configuration not stated)	22.3*	·	-14.1	2.4	-13.7
CC(C)NC(=O)N(C)C[C@@H]1Oc2ncc(C#CC3CCCC3)cc2C(=O)N([C@H](C)CO)C[C@H]1C	-4.1	0.4	1.5	-4.4	·
CCOC(=O)c1[nH]c(C)c(C)c1C	24.8*	·	·	-1.1	-1.0
Cc1ccccc1Cn1c(=O)n(Cc2ccco2)c(=O)c2ccccc21	42.0*	·	·	·	6.9
O=C(C1CCCC1)N1CC2(C1)[C@@H](c1ccccc1)[C@@H](CO)N2C(=O)CC1CC1	·	1.5	·	·	·
CC(=O)Nc1sc2c(c1CN1CCN(C)CC1)CCCC2	58.9*	·	11.0	2.9	0.9
CCOc1ccc(NC(=S)Nc2cccc3cnccc23)cc1	0.2	·	·	42.3	·
CCC1=Nc2cc(C(=O)NCC3CCCO3)ccc2Sc2ccc(Br)cc21 (configuration not stated)	·	4.0	-49.7	-0.3	·
CC1(Cc2ccc(Cl)c(Cl)c2)C(=O)Nc2c(Cl)ccc(Cl)c21 (configuration not stated)	-2.0	3.7	10.2	·	·
CC(=O)c1cccc(-c2cnc3c(NC=O)cc(-c4ccccc4F)cn23)c1	25.4*	1.9	16.2	·	1.5
O=C(NC1CCCCC1)N1CC(=O)N2[C@H](C1)[C@H](c1ccc(/C=C/c3ccccc3)cc1)[C@@H]2CO	·	-3.0	·	·	·
O=C(c1ccccc1F)N1C[C@H]2O[C@@H](CNS(=O)(=O)c3ccccc3)CC[C@H]21	·	-0.8	·	·	·
COc1cccc(C2CC(c3ccc(Cl)cc3)n3nc(N)nc3N2)c1 (configuration not stated)	26.1*	1.8	4.7	-1.0	4.5
C[C@H](CO)N1C[C@H](C)[C@H](CN(C)Cc2ccccn2)Oc2cc(C#CC3CC3)ccc2S1(=O)=O	-6.5	4.4	30.4	-0.1	·
O=C1NC2(CCCCCC2)C(=O)N1Cc1cccc([N+](=O)[O-])c1	20.2*	-1.5	2.4	-0.3	-0.1
CC(=O)Nc1ccc(SCC(=O)Nc2ccccc2-c2ccccc2)cc1	20.3*	0.0	·	-21.1	-1.9
CSCC[C@H](NC(=O)COc1cc2c(c3oc(=O)c(C)c(C)c13)CCC(C)(C)O2)C(=O)O	27.1*	-3.7	-4.0	7.3	-0.6
Cc1ccc2[nH]c3c(c2c1)CCCC3=O	-5.5	·	6.4	-2.2	·
C[C@@H]1CCCCO[C@@H](CN(C)S(=O)(=O)c2ccc(F)cc2)[C@H](C)CN([C@H](C)CO)C(=O)c2cc(NS(=O)(=O)c3cn(C)cn3)ccc2O1	0.2	-1.3	·	-0.3	·
CCc1ccccc1NC(=O)C1CCN(C(=O)c2ccc([N+](=O)[O-])cc2)CC1	45.9*	·	11.3	·	1.7
